Records with an inconclusive call do not appear. Active and inactive are the calls of the source. Unless noted, calls come from the whole dose curve; as a rule, active = well fitted curve in the direction sought with a large enough effect in the repeat runs; inconclusive = weak or mixed curves; inactive = no such curve, though single readings can be large; an effect the other way counts as inactive or inconclusive.
How the values were obtained:
[1] = biological target: Aryl hydrocarbon receptor (Homo sapiens) (UniProt P35869); test: qHTS assay to identify small molecule that activate the aryl hydrocarbon receptor (AhR) signaling pathway (AID 743085);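 note: HG2L7.5c1 human HepG2 liver cells with stably integrated DRE-driven firefly reporter; series mostly up to about 70 µM; nearly all actives have a fitted effect of over 15% in size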
In short: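 Compounds were tested in HepG2 hepatocellular carcinoma cells harbouring a stably integrated luciferase gene under control of 20 DREs. Increased reporter signal after 24 h treatment at 37C was taken as AhR activation.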

[2] = qHTS assay to identify small molecule that activate the aryl hydrocarbon receptor (AhR) signaling pathway - cell viability counter screen (AID 743086);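 note: HepG2 liver cells carrying the AhR DRE luciferase reporter; series mostly up to about 70 µM; nearly all actives have a fitted effect of over 45% in size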
In short: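 Cytotoxicity counter screen: CellTiter-Fluor signal (30 min, 37 C) in 4000 HepG2 cells/well carrying the DRE-luciferase reporter, following 24 h compound exposure at 37 C.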

[3] = qHTS assay to identify small molecule antagonists of the peroxisome proliferator-activated receptor gamma (PPARg) signaling pathway - cell viability counter screen (AID 743194); note: nearly all actives have a fitted effect of over 55% in size
In short: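 Viability was measured as CellTiter-Glo luminescence in GeneBLAzer PPARg UAS-bla HEK293H cells. These cells had been exposed 17 h at 37 C to compounds together with rosiglitazone at 50 nM final, with the beta-lactamase readout taken in the same wells.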

[4] = qHTS assay for small molecule agonists of the antioxidant response element (ARE) signaling pathway (AID 743202; active = well fitted activation curve with a large enough effect in the signal ratio in the repeat runs, not every such curve was filed as active; the % refers to the signal ratio)
In short: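 After 16 hours of compound treatment at 37 C, HepG2 cells with a stably integrated ARE-driven beta-lactamase reporter were loaded 2 hours at room temperature with LiveBLAzer B/G FRET substrate and fluorescence intensity measured.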

[5] = qHTS assay for small molecule agonists of the antioxidant response element (ARE) signaling pathway - cell viability counter screen (AID 743203; calls by dose curve; note: nearly all actives have a fitted effect of over 55% in size)
In short: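 Viability counter screen: stably transfected ARE-bla HepG2 line, 16 hrs compound exposure at 37C/5% CO2, ATP-based CellTiter-Glo luminescence measured in the reporter wells.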

[6] = qHTS assay for small molecule activators of the heat shock response signaling pathway - cell viability counter screen (AID 743209); note: nearly all actives have a fitted effect of over 50% in size
In short: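 Viability of HSE-bla HeLa cells is measured with CellTiter-Glo in the wells already used for the reporter read. Compound exposure lasts 5 h at 37 C, and luminescence is read after 30 min at room temperature.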

[7] = qHTS assay for small molecule activators of the heat shock response signaling pathway (AID 743210; active = well fitted activation curve with a large enough effect in the signal ratio in the repeat runs, with a control signal flat, not every such curve was filed as active; the % refers to the signal ratio; note: series mostly up to about 63 µM)
In short: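 Compound exposure lasted 5 h at 37 C in HeLa cells carrying a heat-shock-element-driven beta-lactamase reporter. Read-out: fluorescence intensity after 2.5 h room-temperature loading with LiveBLAzer B/G FRET substrate.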

[8] = qHTS assay to identify small molecule agonists of the peroxisome proliferator-activated receptor delta (PPARd) signaling pathway - cell viability counter screen (AID 743211); note: nearly all actives have a fitted effect of over 55% in size
In short: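 Counter screen for cytotoxicity run in parallel with the PPARd reporter screen. Beta-lactamase reporter HEK293H cells exposed to compounds 17 h; ATP-based CellTiter-Glo luminescence quantified viability.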

[9] = biological target: Peroxisome proliferator-activated receptor delta (Homo sapiens) (UniProt Q03181); test: qHTS assay to identify small molecule agonists of the peroxisome proliferator-activated receptor delta (PPARd) signaling pathway (AID 743212; calls by dose curve;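 note: HEK293H cells with PPARd UAS beta-lactamase reporter GeneBLAzer system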)
In short: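 Beta-lactamase reporter readout: a ratiometric FRET signal from the LiveBLAzer substrate after 2 h at room temperature. Compound exposure at 37 °C in PPARδ-bla HEK293H cells driven by an upstream activator sequence.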

[10] = qHTS assay to identify small molecule antagonists of the peroxisome proliferator-activated receptor delta (PPARd) signaling pathway - cell viability counter screen (AID 743213); note: nearly all actives have a fitted effect of over 50% in size
In short: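 HEK293H cells with the PPARd UAS-bla reporter, co-treated 17 h at 37 C with compounds and L165041 (300 nM final), were lysed with CellTiter-Glo. Luminescence indicated viable cell content.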

[11] = biological target: Peroxisome proliferator-activated receptor delta (Homo sapiens) (UniProt Q03181); test: qHTS assay to identify small molecule antagonists of the peroxisome proliferator-activated receptor delta (PPARd) signaling pathway (AID 743215; active = well fitted inhibition curve with a large enough effect in the signal ratio in the repeat runs, not every such curve was filed as active; the % refers to the signal ratio;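 note: cells stimulated with agonist L165041 at 300 nM final during compound exposure; series mostly up to about 62 µM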)
In short: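 Plated HEK293H PPARd-bla cells rested 5 h at 37 C and 5% CO2. Compound, then agonist L165041 at 300 nM final, was added; 17 h at 37 C followed. Substrate loading, 2 h room temperature, fluorescence measured.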

[12] = qHTS assay to identify small molecule antagonists of the farnesoid-X-receptor (FXR) signaling pathway - cell viability counter screen (AID 743221; active = well fitted cell-killing curve with a large enough effect in the repeat runs, not every such curve was filed as active; note: nearly all actives have a fitted effect of over 50% in size)
In short: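 Multiplexed counter screen: viability of FXR-bla HEK 293T cells under agonist stimulation by chenodeoxycholic acid (50 uM, final) and test compound for 16 h at 37 C, measured by CellTiter-Glo luminescence in the reporter wells.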

[13] = biological target: Vitamin D3 receptor (Homo sapiens) (UniProt P11473); test: qHTS assay to identify small molecule agonists of the vitamin D receptor (VDR) signaling pathway (AID 743222; calls by dose curve)
In short: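 Fluorescence from cleaved LiveBLAzer B/G FRET substrate served as readout. VDR-bla cells had been treated 16 h at 37C with test compounds in DMSO, following a 4 h settling period, and substrate was loaded for 2 h at RT.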

[14] = biological target: Vitamin D3 receptor (Homo sapiens) (UniProt P11473); test: qHTS assay to identify small molecule antagonists of the vitamin D receptor (VDR) signaling pathway (AID 743223; active = well fitted inhibition curve with a large enough effect in the signal ratio in the repeat runs, not every such curve was filed as active; the % refers to the signal ratio)
In short: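 Cells carrying a VDR-driven beta-lactamase reporter (VDR-bla) were co-treated with compound and 3 nM final 1alpha,25-dihydroxyvitamin D3 for 16 h at 37C; reporter activity was measured as FRET substrate fluorescence after 2 h at room temperature.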

[15] = biological target: Peroxisome proliferator-activated receptor gamma (Homo sapiens) (UniProt P37231); test: qHTS assay to identify small molecule antagonists of the peroxisome proliferator-activated receptor gamma (PPARg) signaling pathway (AID 743191; calls by dose curve; note: series mostly up to about 63 µM; nearly all actives have a fitted effect of over 30% in size)
In short: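 Beta-lactamase reporter under UAS control in HEK293H PPARg-bla cells; compound treatment 17 h at 37C. Read-out: fluorescence intensity after 1 h room-temperature incubation with LiveBLAzer B/G FRET substrate.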

[16] = biological target: Bile acid receptor (Homo sapiens) (UniProt Q96RI1); test: qHTS assay to identify small molecule antagonists of the farnesoid-X-receptor (FXR) signaling pathway (AID 743217; active = well fitted inhibition curve with a large enough effect in the signal ratio in the repeat runs, not every such curve was filed as active; the % refers to the signal ratio)
In short: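 Screen of the Tox21 10K library in quantitative HTS format using FXR-UAS-bla HEK 293T reporter cells. Agonist chenodeoxycholic acid, 50 uM final, added with compounds; 16 h incubation at 37 °C; beta-lactamase FRET fluorescence measured.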

[17] = qHTS assay to identify small molecule agonists of the farnesoid-X-receptor (FXR) signaling pathway - cell viability counter screen (AID 743218); note: nearly all actives have a fitted effect of over 45% in size
In short: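 Viability of FXR-bla HEK 293T cells is measured by ATP-based CellTiter-Glo luminescence following 16 h compound treatment at 37 C and a prior 2 h room-temperature beta-lactamase substrate step.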

[18] = biological target: Bile acid receptor (Homo sapiens) (UniProt Q96RI1); test: qHTS assay to identify small molecule agonists of the farnesoid-X-receptor (FXR) signaling pathway (AID 743220; active = well fitted activation curve with a large enough effect in the signal ratio in the repeat runs, not every such curve was filed as active; the % refers to the signal ratio)
In short: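 FXR-UAS-bla HEK 293T cells carrying a UAS-driven beta-lactamase reporter were plated for 5 h at 37C/5% CO2, then exposed to DMSO-dissolved Tox21 10K compounds for 16 h at 37C. A LiveBLAzer B/G FRET substrate was loaded for 2 h at room temperature before fluorescence reading.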

[19] = qHTS assay to identify small molecule agonists of the vitamin D receptor (VDR) signaling pathway - cell viability counter screen (AID 743224); note: series mostly up to about 63 µM; nearly all actives have a fitted effect of over 50% in size
In short: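 Compounds were pin-transferred onto VDR-bla cells plated 4 h earlier; following 16 h incubation at 37C, cell viability was quantified by CellTiter-Glo luminescence after 30 min at room temperature.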

[20] = biological target: Peroxisome proliferator-activated receptor gamma (Homo sapiens) (UniProt P37231); test: qHTS assay to identify small molecule agonists of the peroxisome proliferator-activated receptor gamma (PPARg) signaling pathway (AID 743094; active = well fitted activation curve with a large enough effect in the signal ratio in the repeat runs, not every such curve was filed as active; the % refers to the signal ratio)
In short: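 Reporter activation was scored by fluorescence of cleaved LiveBLAzer B/G substrate (1 h, room temperature) in PPARg-bla HEK293H cells previously treated 17 h at 37C with DMSO-dissolved compounds.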

Measured: Potency

Sequence of Peroxisome proliferator-activated receptor delta (Homo sapiens) (Q03181 whole entry, looked up): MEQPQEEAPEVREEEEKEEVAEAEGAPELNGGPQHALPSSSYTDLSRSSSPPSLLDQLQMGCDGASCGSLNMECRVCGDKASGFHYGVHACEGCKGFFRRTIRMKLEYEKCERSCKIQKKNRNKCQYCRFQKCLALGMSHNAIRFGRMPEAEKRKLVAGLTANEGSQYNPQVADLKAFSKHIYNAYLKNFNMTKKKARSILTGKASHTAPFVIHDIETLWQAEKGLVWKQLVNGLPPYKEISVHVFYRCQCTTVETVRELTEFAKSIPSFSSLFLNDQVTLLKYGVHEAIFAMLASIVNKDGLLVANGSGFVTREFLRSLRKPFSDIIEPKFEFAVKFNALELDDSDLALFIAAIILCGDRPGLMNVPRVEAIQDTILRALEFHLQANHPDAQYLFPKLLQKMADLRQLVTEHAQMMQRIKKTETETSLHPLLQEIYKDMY
Sequence of Peroxisome proliferator-activated receptor gamma (Homo sapiens) (P37231 whole entry, looked up): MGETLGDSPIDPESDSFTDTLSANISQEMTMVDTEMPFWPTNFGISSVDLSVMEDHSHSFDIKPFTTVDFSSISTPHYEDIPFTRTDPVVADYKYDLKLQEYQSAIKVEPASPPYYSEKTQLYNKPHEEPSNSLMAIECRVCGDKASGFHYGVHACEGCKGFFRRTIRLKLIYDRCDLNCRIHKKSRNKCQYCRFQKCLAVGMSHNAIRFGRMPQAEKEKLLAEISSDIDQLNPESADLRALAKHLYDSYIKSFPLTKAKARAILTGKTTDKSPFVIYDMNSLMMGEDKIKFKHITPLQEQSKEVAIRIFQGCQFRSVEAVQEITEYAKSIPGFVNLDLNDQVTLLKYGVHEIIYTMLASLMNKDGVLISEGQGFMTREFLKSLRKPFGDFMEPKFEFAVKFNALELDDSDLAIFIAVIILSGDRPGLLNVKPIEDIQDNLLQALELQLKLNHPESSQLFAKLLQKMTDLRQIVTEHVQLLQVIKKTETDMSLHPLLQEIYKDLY
Sequence of Aryl hydrocarbon receptor (Homo sapiens) (P35869 whole entry, looked up): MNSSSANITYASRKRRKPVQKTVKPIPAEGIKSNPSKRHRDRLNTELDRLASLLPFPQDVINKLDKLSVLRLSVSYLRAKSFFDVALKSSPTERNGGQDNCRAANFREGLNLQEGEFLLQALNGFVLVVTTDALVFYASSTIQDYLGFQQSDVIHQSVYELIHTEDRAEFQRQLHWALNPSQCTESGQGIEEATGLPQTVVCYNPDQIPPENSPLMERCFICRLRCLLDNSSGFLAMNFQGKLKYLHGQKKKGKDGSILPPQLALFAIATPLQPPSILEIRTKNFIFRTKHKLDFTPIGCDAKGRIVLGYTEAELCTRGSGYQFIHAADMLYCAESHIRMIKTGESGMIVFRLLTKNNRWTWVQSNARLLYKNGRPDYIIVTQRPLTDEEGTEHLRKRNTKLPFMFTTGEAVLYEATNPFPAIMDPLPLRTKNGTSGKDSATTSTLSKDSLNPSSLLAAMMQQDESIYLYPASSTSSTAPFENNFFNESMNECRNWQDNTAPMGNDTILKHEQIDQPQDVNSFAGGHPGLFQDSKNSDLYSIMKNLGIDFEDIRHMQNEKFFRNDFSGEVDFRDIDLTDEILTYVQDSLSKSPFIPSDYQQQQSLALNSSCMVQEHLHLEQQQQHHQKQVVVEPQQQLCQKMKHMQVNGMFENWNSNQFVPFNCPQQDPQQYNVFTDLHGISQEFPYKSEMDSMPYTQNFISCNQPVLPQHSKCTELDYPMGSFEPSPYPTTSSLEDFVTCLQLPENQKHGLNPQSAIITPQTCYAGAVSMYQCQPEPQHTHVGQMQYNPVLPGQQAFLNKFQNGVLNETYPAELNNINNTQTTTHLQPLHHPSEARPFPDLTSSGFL
Sequence of Bile acid receptor (Homo sapiens) (Q96RI1 whole entry, looked up): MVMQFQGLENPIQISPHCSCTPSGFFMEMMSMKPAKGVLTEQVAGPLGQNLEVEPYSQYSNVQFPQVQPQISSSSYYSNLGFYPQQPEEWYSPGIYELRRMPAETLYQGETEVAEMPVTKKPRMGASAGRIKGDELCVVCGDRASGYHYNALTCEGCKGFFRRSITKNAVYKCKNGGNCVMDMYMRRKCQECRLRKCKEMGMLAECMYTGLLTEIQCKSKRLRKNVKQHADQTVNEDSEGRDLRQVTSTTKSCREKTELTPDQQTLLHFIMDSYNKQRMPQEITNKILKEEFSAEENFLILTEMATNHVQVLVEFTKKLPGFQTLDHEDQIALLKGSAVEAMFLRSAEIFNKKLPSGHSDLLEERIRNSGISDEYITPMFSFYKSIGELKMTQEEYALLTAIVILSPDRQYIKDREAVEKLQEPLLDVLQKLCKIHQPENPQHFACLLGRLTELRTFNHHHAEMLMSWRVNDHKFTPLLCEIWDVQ
Sequence of Vitamin D3 receptor (Homo sapiens) (P11473 whole entry, looked up): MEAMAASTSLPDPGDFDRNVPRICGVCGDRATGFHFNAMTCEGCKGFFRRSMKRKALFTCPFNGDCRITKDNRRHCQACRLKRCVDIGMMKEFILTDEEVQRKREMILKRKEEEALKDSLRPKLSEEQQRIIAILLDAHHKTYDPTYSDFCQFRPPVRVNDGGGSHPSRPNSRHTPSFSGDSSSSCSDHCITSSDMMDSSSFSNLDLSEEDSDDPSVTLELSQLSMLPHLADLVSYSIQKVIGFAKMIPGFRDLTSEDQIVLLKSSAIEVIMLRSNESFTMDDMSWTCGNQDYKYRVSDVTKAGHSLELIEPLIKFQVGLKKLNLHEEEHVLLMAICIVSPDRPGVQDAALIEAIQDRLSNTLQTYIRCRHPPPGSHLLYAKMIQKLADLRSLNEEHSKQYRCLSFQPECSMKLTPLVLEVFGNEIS

CO[C@@]1(NC(=O)C(C(=O)O)c2ccc(O)cc2)C(=O)N2C(C(=O)O)=C(CSc3nnnn3C)CO[C@@H]21 (stereo partly drawn)
not listed: [15] | [16] | [17] | [18] | [19] | [20]
inactive: all other assays above

CC(CC=O)CC(C)(C)C (stereo not drawn)
not listed: [4] | [20]
inactive: all other assays above

CCC(C)(CN(C)C)OC(=O)c1ccccc1 (stereo not drawn)
not listed: [9] | [11] | [14] | [15] | [16] | [17] | [18] | [20]
inactive: all other assays above

O=C(O)c1cc(C(=O)O)cc(C(=O)O)c1
not listed: [10] | [16] | [18] | [20]
inactive: all other assays above

CC(C)c1ccc2ncccc2c1
not listed: [8] | [13] | [14] | [15] | [20]
inactive: all other assays above

CC(C#N)(CCC(=O)O)N=NC(C)(C#N)CCC(=O)O (stereo not drawn)
not listed: [1] | [9] | [10] | [11] | [18]
inactive: all other assays above

CCCCN(CCC(=O)OCC)C(C)=O
not listed: [1] | [11] | [14] | [16] | [18]
inactive: all other assays above

C1CCC2(CCCCO2)OC1
not listed: [1] | [10] | [11] | [13] | [14] | [16] | [18] | [19]
inactive: all other assays above

CCCCCC(C)N (stereo not drawn)
not listed: [1] | [4] | [13] | [14] | [16] | [18] | [19]
inactive: all other assays above

CCCCCCCCCC[N+](C)(C)[O-]
not listed: [4] | [10] | [14] | [15] | [16] | [18] | [20]
inactive: all other assays above

From PubChem BioAssay (Tox21)
